From PubChem BioAssay (Tox21)
Results filed as inconclusive are left out. The source made the active and inactive calls. The call rests on the fitted dose curve.

Target: Acetylcholinesterase (Homo sapiens) (UniProt P22303)
Assay: Acetylcholinesterase (AChE) small molecule antagonists: fluorescence cell-based qHTS assay (AID 1347398); further: nearly all actives have a fitted effect of over 50% in size
Conditions: SH-SY5Y cells; Potency: AChE activity; outcome: AChE activity; series mostly up to 115 µM; activity change, negative = inhibition: at the top concentration
Procedure, shortened: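 Homogeneous quantitative HTS format. SH-SY5Y cells seeded at 2,000 per well settle overnight at 37 C. Compound pretreatment runs 30 min (37 C, 5% CO2); substrate/probe mix then reacts 40 min at RT before reading 490/520 nm.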
On the % scale 0 is the no-effect control and ±100 the full control effect.

Acetylcholinesterase (Homo sapiens), sequence (P22303 whole entry, looked up): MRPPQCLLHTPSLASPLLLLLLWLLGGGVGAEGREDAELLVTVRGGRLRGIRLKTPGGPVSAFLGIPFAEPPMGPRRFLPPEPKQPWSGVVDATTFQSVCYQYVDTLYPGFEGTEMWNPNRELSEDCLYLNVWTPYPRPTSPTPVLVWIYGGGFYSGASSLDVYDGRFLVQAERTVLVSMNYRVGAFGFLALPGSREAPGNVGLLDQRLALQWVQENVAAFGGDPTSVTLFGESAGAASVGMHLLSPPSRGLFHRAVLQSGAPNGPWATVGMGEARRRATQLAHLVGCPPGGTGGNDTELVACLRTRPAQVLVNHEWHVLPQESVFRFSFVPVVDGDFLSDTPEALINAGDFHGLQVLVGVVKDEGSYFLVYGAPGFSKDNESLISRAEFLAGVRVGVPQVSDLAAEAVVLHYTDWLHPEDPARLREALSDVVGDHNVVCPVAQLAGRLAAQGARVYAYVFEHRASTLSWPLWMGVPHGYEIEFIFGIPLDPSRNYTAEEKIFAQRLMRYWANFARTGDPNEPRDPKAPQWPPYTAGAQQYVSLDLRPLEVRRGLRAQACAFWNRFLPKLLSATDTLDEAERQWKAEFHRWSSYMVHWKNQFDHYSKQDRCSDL

Row | SMILES | activity change, negative = inhibition | Potency
1 | CCCCC(CC)COCCC#N (centres undefined) | 3.4% (inactive) | –
2 | CC(=O)OCCC1CCCCC1 | 3.09% (inactive) | –
3 | CCN(CC)C(=O)C1CN2CCc3cc(OC)c(OC)cc3C2CC1OC(C)=O (centres undefined) | 3.91% [at 53.7 µM] (inactive) | –
4 | CC(C)c1ccc2sc3ccccc3c(=O)c2c1 | -3.02% (inactive) | –
5 | CC(C)c1cccc(O)c1 | 0.46% (inactive) | –
6 | c1ccc2c(c1)ccc1ccccc12 | – | inactive
7 | COC(=O)c1ccccc1C | 2.29% (inactive) | –
8 | CN(C)CCCOC1(Cc2ccccc2)CCCCCC1 | -10.1% [at 53.7 µM] (inactive) | –
9 | CC1(C)[C@@H]2CC[C@@]1(C)C(=O)C2 | – | inactive
10 | O=C(Cl)c1ccccc1[N+](=O)[O-] | 3.07% (inactive) | –
11 | O=C(O)CCC(=O)C(=O)O | 6.43% (inactive) | –
12 | O=C(OCC1CCC2OC2C1)C1CCC2OC2C1 (centres undefined) | – | inactive
13 | CCOc1cc(NC(C)=O)ccc1C(=O)OC | -4.15% [at 53.7 µM] (inactive) | –
14 | C1N2CN3CN1CN(C2)C3 | – | inactive
15 | CCCCCCCCCCCCO | – | inactive
16 | CCCCOCCOCCOCCCC | 5.96% (inactive) | –
17 | CN(C)Cc1ccccc1O | 0.192% (inactive) | –
18 | OC[C@H]1O[C@@H]2O[C@H]3[C@H](O)[C@@H](O)[C@@H](O[C@H]4[C@H](O)[C@@H](O)[C@@H](O[C@H]5[C@H](O)[C@@H](O)[C@@H](O[C@H]6[C@H](O)[C@@H](O)[C@@H](O[C@H]7[C@H](O)[C@@H](O)[C@@H](O[C@H]1[C@H](O)[C@H]2O)O[C@@H]7CO)O[C@@H]6CO)O[C@@H]5CO)O[C@@H]4CO)O[C@@H]3CO | – | inactive
19 | CC(=O)OCc1ccccc1 | – | inactive
20 | CC12CCCC=C1C(=O)OC2=O (centres undefined) | 1.2% (inactive) | –
21 | NCCOCCN | 4.36% (inactive) | –
22 | C=CCc1ccc(OC)c(OC)c1 | – | inactive
23 | C=CCSSCCC | 1.68% (inactive) | –
24 | C=CCCCCCCCCC(=O)OCC | 3.25% (inactive) | –
